Reference: PubChem BioAssay (EPA / NIEHS)
Values joined by “and” are separate entries in the source; they are usually repeats but may differ in a detail not shown here. Identical values can stand only once. Results filed as inconclusive are left out. The source holds several records for some structures; these can differ, active in one and inactive in another. Active and inactive are the calls of the source. The calls were made as follows, unless noted: active = hit-call score of the fitted dose curve at least 0.9, where 1 is the maximum; inactive = score below 0.9.

What was measured:
[1] = CCTE_Shafer_MEA_acute_LDH: CCTE's Lactate Dehydrogenase Assay for Cytotoxicity in the Neural Acute Assay, Shafer Lab (AID 2284086; active = hit-call score of the fitted dose curve at least 0.9, where 1 is the maximum;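 also: active means LDH release rises above DMSO vehicle level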)
Summary of the method: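 Medium collected from MEA wells of primary rat cortical cultures (DIV 13 or 15) immediately after 40 min chemical exposure is assayed spectrophotometrically for lactate dehydrogenase activity. Endpoint fitted in positive direction versus DMSO.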

[2] = CCTE_Shafer_MEA_acute_cross_correlation_HWHM: CCTE's Neural Acute Assay for Cross Correlation at Half Width at Half Maximum, Shafer Lab (AID 2284026);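 also: percent change per well from pre-dose baseline in spike cross-correlogram half width; hits are a decrease in cross-correlogram half width relative to DMSO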;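 as to outcome: spontaneous network firing of rat primary cortical neurons on multiwell microelectrode arrays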
Summary of the method: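 Per-well percent change in cross-correlogram half width at half maximum, derived from 40-min recordings before and after compound (0.03-40 uM) at 37 C. Cultures were rat cortical neurons, DIV 13 or 15, with adaptive spike detection at 8x rms.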

[3] = target: mouse Estrogen Receptor alpha (Era), Esr1 (gene 13982) (UniProt P19785); experiment: NVS_NR_mERa: NovaScreen (NVS) Nuclear Receptor Binding Assay for mouse Estrogen Receptor alpha (Era) (AID 2283378; active = hit-call score of the fitted dose curve at least 0.9, where 1 is the maximum;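 also: hit means loss of bound radioligand signal relative to DMSO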)
Summary of the method: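 Filter radiodetection of radioligand displacement from extracted receptor protein, measured 18 h post-dose. Single 25 uM concentration in duplicate initially, with concentration-series follow-up. Binding loss fitted relative to DMSO.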

[4] = read-out: Monokine induced gamma interferon (MIG), CXCL9 (gene 4283); experiment: BSK_KF3CT_MIG: BioMAP Diversity Plus: KF3CT Assay for Monokine induced gamma interferon (MIG) Biomarker Activity (AID 2284248); details: primary human keratinocytes with fibroblasts
Summary of the method: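 Parallel cultures were stained with SRB (560 nm) to check cytotoxicity. MIG was quantified by ELISA in a primary human skin keratinocyte/fibroblast co-culture 24 h post-dosing, with gain of signal fitted relative to DMSO.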

[5] = read-out: Plasminogen activator inhibitor-1 (PAI1), SERPINE1 (gene 5054); experiment: BSK_KF3CT_PAI1: BioMAP Diversity Plus: KF3CT Assay for Plasminogen activator inhibitor-1 (PAI1) Biomarker Activity (AID 2284252); details: primary human keratinocytes with fibroblasts
Summary of the method: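 Cells (human keratinocytes co-cultured with foreskin fibroblasts) are exposed to test chemical for 24 h. PAI-1 is then measured by ELISA and analysed for signal gain against DMSO.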

[6] = read-out: Interleukin-8 (IL8), CXCL8 (gene 3576); experiment: BSK_KF3CT_IL8: BioMAP Diversity Plus: KF3CT Assay for Interleukin-8 (IL8) Biomarker Activity (AID 2284254); details: primary human keratinocytes with fibroblasts
Summary of the method: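 IL-8 by ELISA in primary human skin co-culture (keratinocytes plus fibroblasts) 24 h post-dose, DMSO as baseline. Cytotoxicity assessed in parallel by sulforhodamine B total-protein staining.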

[7] = read-out: Interferon-inducible T-cell alpha chemoattractant (ITAC), CXCL11 (gene 6373); experiment: BSK_BE3C_ITAC: BioMAP Diversity Plus: BE3C Assay for Interferon-inducible T-cell alpha chemoattractant (ITAC) Biomarker Activity (AID 2284279); details: primary human bronchial epithelial cells
Summary of the method: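 ELISA for I-TAC in primary human bronchial epithelial cultures 24 h post-treatment, fitted relative to DMSO baseline in positive direction. Cytotoxicity checked in parallel cultures by sulforhodamine B protein staining.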

[8] = read-out: Interleukin-8 (IL8), CXCL8 (gene 3576); experiment: BSK_BE3C_IL8: BioMAP Diversity Plus: BE3C Assay for Interleukin-8 (IL8) Biomarker Activity (AID 2284280); details: primary human bronchial epithelial cells
Summary of the method: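 Dose human bronchial epithelial cells with chemical; incubate 24 h; quantify IL-8 by ELISA; fit response upward versus DMSO controls.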

[9] = read-out: Plasminogen activator inhibitor-1 (PAI1), SERPINE1 (gene 5054); experiment: BSK_CASM3C_PAI1: BioMAP Diversity Plus: CASM3C Assay for Plasminogen activator inhibitor-1 (PAI1) Biomarker Activity (AID 2284284); details: primary human coronary artery smooth muscle cells;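 also: PAI-1 protein level measured by ELISA 24 h after dosing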
[10] = read-out: Intercellular Adhesion Molecule 1 (ICAM1), ICAM1 (gene 3383); experiment: BSK_hDFCGF_ICAM1: BioMAP Diversity Plus: hDFCGF Assay for Intercellular Adhesion Molecule 1 (ICAM1) Biomarker Activity (AID 2284287); details: primary human foreskin fibroblasts
Summary of the method: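 ICAM-1 ELISA readout 24 h after dosing, DMSO as baseline, in human dermal foreskin fibroblast cultures. Cytotoxicity checked in parallel wells by SRB staining (0.1% SRB, 10% TCA fixation, 560 nm).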

CD69, CD69 (gene 969) = experiment: BSK_LPS_CD69: BioMAP Diversity Plus: LPS Assay for CD69 Biomarker Activity (AID 2284303); details: primary human HUVEC with PBMC
Summary of the method: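 CD69 surface levels were read by ELISA after 24 h chemical treatment of an LPS-stimulated HUVEC plus PBMC co-culture; positive-direction fit against DMSO vehicle.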

[11] = ATG_ERE_CIS: Attagene CIS-FACTORIAL HepG2 Assay for Estrogen Response Element (ERE) (AID 2282940); details: HepG2 ERE cis-reporter, Attagene RNA transcript; actives raise or lower the signal
Summary of the method: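 Measuring endogenous transcription factor output, the assay doses transfected HepG2 cells for 24 hours and quantifies reporter transcripts by fluorescent RT-PCR and capillary electrophoresis, with DMSO as baseline.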

[12] = CCTE_Harrill_HTTr_CellCount_MCF7: CCTE's Cell Proliferation Assessment for the High-Throughput Transcriptomics (HTTr) Platform, Harrill Lab (AID 2284012; active = hit-call score of the fitted dose curve at least 0.9, where 1 is the maximum;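 also: cells exposed to compound for six hours; intended direction is loss of nuclei count meaning fewer cells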)
Summary of the method: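 Cell count served as viability reporter: loss of Hoechst-stained nuclei, counted by high content imaging, marks decreased growth or survival. Exposure was 6 h in MCF-7 cells across eight concentrations, with DMSO as baseline.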

[13] = target: Retinoic acid receptor RXR-alpha (Homo sapiens) (UniProt P19793); experiment: OT_NURR1_NURR1RXRa_1440: Odyssey Thera (OT) 24-hour HEK293T Protein Complementation Assay for Nurr1/retinoid X receptor (RXR) (AID 2283386; active = hit-call score of the fitted dose curve at least 0.9, where 1 is the maximum)
Summary of the method: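 Steps: fragment-tagged Nurr1 and RXRα expressed in HEK293T; compounds added; after 24 h, complemented reporter quantified by fluorescence intensity; signal increase over DMSO fitted as the single endpoint.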

[14] = target: Peroxisome proliferator-activated receptor gamma (Homo sapiens) (UniProt P37231); experiment: OT_PPARg_PPARgSRC1_0480: Odyssey Thera (OT) 8-hour Protein-Complementation Assay for Peroxisome Proliferator-activated Receptor Gamma / SRC-1 Co-activator (AID 2283387; active = hit-call score of the fitted dose curve at least 0.9, where 1 is the maximum;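 also: nuclear to cytoplasmic split Venus YFP fluorescence ratio reporting PPARg SRC-1 interaction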)
Summary of the method: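 HEK293T transiently transfected with PPARg and SRC-1 fused to Venus YFP fragments, compounds 8 h at 37C. Fixed, Draq5-stained cells imaged; nuclear/cytoplasmic 488 nm fluorescence ratio over at least 350 cells per image; gain fitted versus DMSO.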

[15] = ACEA_AR_agonist_AUC_viability: ACEA Biosciences xCELLigence Real-Time Cell Analysis on Androgen Receptor Agonism for Viability (AID 2283775; active = hit-call score of the fitted dose curve at least 0.9, where 1 is the maximum)
Summary of the method: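 22Rv1 cells; impedance growth kinetics; 8-pt 1:4 dilutions from 100 uM top final, ≤0.5% DMSO; n = 2; 80 h read; AUC viability, loss-of-signal vs DMSO.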

[16] = ACEA_AR_antagonist_AUC_viability: ACEA Biosciences xCELLigence Real-Time Cell Analysis on Androgen Receptor Antagonism for Viability (AID 2283776; active = hit-call score of the fitted dose curve at least 0.9, where 1 is the maximum;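 also: area under impedance growth curve at 80 h after dosing as viability; hits lower the growth signal relative to DMSO meaning cytotoxicity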)
Summary of the method: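 22Rv1 human prostate cancer cells were seeded on electrode plates, monitored overnight, then exposed to eight 1:4 dilutions from 100 uM final. Impedance-based growth kinetics at 80 h gave an AUC viability endpoint normalized to DMSO.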

[17] = target: Estrogen receptor beta (Homo sapiens) (UniProt Q92731); experiment: OT_ER_ERbERb_0480: Odyssey Thera (OT) 8-hour HEK293T Protein-Complementation Assay for Estrogen Receptor-beta/-beta Homodimer (AID 2283357; active = hit-call score of the fitted dose curve at least 0.9, where 1 is the maximum;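 also: active means signal gain over DMSO baseline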)
Summary of the method: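 Homodimerization of ER-beta LBD measured by protein-fragment complementation in HEK293T; 8 h dosing; fixed, Draq5 counterstain; fluorescence intensity gain over DMSO baseline, positive fitting direction; laser scanning cytometry.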

[18] = target: Estrogen receptor beta (Homo sapiens) (UniProt Q92731); experiment: OT_ER_ERbERb_1440: Odyssey Thera (OT) 24-hour HEK293T Protein-Complementation Assay for Estrogen Receptor-beta/-beta Homodimer (AID 2283380; active = hit-call score of the fitted dose curve at least 0.9, where 1 is the maximum;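 also: scored as signal increase over DMSO baseline for both agonists and antagonists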)
Summary of the method: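 HEK293T cells stably expressing ER beta LBD (aa 310-547) homodimer fragment-complementation reporter, dosed 24 h. Cells formaldehyde-fixed, Draq5-stained; gain in nuclear (agonist) or nuclear plus cytoplasmic (antagonist) fluorescence versus DMSO read by laser scanning cytometry.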

[19] = ATG_GAL4_TRANS: Attagene TRANS-FACTORIAL HepG2 Assay for GAL4 (Internal Marker) (AID 2282976; active = hit-call score of the fitted dose curve at least 0.9, where 1 is the maximum); details: HepG2 Attagene TRANS GAL4 internal marker reporter
Summary of the method: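 In transfected human HepG2 liver cells dosed 24 h, GAL4 reporter mRNA serves as a baseline marker. Detection by RT-PCR with fluorescent capillary electrophoresis, activity fitted upward relative to DMSO.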

Sequence of Retinoic acid receptor RXR-alpha (Homo sapiens) (P19793 whole entry, looked up, the tested form may be a part): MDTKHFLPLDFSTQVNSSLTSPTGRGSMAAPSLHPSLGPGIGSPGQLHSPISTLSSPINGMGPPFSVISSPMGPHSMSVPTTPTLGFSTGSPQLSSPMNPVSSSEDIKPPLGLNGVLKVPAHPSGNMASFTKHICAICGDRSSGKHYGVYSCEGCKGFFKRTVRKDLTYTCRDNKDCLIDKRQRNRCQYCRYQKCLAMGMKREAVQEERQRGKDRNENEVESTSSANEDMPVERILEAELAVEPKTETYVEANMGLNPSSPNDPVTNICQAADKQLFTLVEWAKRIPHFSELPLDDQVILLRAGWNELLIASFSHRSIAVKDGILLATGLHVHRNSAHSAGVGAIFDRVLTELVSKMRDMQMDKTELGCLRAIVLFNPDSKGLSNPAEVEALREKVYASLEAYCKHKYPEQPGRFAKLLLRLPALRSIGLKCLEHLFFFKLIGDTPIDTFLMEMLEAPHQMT
Sequence of Estrogen receptor beta (Homo sapiens) (Q92731 whole entry, looked up, the tested form may be a part): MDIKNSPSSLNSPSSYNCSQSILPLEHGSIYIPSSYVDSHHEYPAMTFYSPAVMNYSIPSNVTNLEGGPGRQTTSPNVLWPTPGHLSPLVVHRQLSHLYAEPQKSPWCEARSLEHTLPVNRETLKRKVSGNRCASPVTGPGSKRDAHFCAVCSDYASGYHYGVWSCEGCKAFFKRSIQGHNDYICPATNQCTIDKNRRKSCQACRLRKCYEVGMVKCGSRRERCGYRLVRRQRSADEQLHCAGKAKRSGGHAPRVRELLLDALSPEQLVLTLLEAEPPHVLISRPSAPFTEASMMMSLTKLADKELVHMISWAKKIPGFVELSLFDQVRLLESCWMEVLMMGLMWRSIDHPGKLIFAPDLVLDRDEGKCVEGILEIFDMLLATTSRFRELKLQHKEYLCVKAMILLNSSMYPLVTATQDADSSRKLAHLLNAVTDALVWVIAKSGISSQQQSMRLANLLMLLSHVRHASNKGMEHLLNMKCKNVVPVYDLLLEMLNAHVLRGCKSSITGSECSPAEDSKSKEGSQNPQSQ
Sequence of Peroxisome proliferator-activated receptor gamma (Homo sapiens) (P37231 whole entry, looked up, the tested form may be a part): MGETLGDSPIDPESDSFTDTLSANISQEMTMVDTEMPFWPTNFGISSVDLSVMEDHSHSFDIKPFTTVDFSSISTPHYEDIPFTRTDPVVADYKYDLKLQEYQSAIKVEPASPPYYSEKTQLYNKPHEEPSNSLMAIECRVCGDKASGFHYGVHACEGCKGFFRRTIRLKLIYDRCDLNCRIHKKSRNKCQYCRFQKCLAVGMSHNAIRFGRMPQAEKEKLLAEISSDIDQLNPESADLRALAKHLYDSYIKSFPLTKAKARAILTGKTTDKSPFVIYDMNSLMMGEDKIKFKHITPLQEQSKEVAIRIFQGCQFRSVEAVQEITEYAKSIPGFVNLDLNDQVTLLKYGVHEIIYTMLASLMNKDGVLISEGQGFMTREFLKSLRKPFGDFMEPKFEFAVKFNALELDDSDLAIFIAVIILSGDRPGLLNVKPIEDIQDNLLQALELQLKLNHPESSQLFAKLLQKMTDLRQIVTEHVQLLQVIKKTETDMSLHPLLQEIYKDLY
Sequence of mouse Estrogen Receptor alpha (Era), Esr1 (gene 13982) (P19785 whole entry, looked up): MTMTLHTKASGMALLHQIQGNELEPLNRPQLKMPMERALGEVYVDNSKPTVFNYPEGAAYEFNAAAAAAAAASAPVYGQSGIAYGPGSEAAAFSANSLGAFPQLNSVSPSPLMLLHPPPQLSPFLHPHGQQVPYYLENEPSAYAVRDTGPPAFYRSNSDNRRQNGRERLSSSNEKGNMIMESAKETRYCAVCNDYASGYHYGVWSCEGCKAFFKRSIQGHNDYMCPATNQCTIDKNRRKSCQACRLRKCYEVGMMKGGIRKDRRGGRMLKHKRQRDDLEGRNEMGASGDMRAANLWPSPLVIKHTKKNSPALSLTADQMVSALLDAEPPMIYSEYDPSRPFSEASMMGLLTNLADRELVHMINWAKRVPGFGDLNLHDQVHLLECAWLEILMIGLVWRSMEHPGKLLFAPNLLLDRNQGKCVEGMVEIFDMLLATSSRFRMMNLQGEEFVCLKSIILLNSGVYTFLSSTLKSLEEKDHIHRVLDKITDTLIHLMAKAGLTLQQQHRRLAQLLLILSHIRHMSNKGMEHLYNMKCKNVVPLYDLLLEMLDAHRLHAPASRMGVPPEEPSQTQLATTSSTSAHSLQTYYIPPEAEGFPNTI

CN(C)CCC(c1ccc(Cl)cc1)c1ccccn1 (centres undefined)
outcome [1]: inactive

CC1(C)S[C@@H]2[C@H](NC(=O)[C@H](N)c3ccccc3)C(=O)N2[C@H]1C(=O)O
outcome [2]: inactive
outcome [1]: inactive

COC(OC)C(C)c1ccccc1 (centres undefined)
outcome [3]: inactive

CC[N+](CC)(CC(=O)Nc1c(C)cccc1C)Cc1ccccc1 (tested in a mixture with another compound)
AC50 [2]: 1.05 µM (active)
outcome [1]: inactive
outcome [4]: inactive
outcome [5]: inactive
outcome [6]: inactive
outcome [7]: inactive
outcome [8]: inactive
outcome [9]: inactive
outcome [10]: inactive
outcome (CD69, CD69 (gene 969)): inactive

Cc1cc2nc3c(=O)[nH]c(=O)nc-3n(C[C@H](O)[C@H](O)[C@H](O)CO)c2cc1C
outcome [3]: inactive

Oc1ccc(Oc2ccccc2)cc1
AC50 [3]: 8.86 µM (active)

Oc1ccc(Cl)cc1C1CCCC1
AC50 [11]: 8.73 µM (active)
outcome [12]: inactive

CCCCOC(=O)COc1ccc(Cl)cc1Cl
outcome [13]: inactive
outcome [14]: inactive
outcome [15]: inactive
outcome [16]: inactive

Cc1ccccc1S(=O)(=O)O
outcome [17]: inactive
outcome [18]: inactive

CC(C)CC(=O)CC(C)C
outcome [17]: inactive
outcome [18]: inactive
outcome [13]: inactive

O=C(O)c1ccccc1C(=O)O
outcome [11]: inactive
outcome [19]: inactive
outcome [13]: inactive
outcome [15]: inactive
outcome [16]: inactive

CCC(C)NC(N)=O (centres undefined)
outcome [11]: inactive

C=CC(C)(CCC=C(C)C)OC(=O)c1ccccc1 (centres undefined)
outcome [3]: inactive

NC(N)=Nc1nc(CSCCC(N)=NS(N)(=O)=O)cs1
AC50 [11]: 26.1 µM (active)
outcome [12]: inactive
outcome [2]: inactive
outcome [1]: inactive

CO[Si](CCCNCCN)(OC)OC
outcome [17]: inactive
outcome [18]: inactive
outcome [14]: inactive
outcome [16]: inactive

CC/C=C\CCO
outcome [17]: inactive
outcome [18]: inactive
outcome [13]: inactive
outcome [16]: inactive
outcome [12]: inactive

Nc1ccc(S(=O)(=O)Nc2cnc3ccccc3n2)cc1
outcome [17]: inactive
outcome [18]: inactive
outcome [13]: inactive
outcome [14]: inactive

CN(C)Cc1cc(C(C)(C)C)c(O)c(C(C)(C)C)c1
AC50 [2]: 15 µM (active)
outcome [1]: inactive
outcome [4]: inactive
outcome [5]: inactive
outcome [6]: inactive
outcome [7]: inactive
outcome [8]: inactive
outcome [9]: inactive
outcome [10]: inactive
AC50 (CD69, CD69 (gene 969)): 20 µM (active) and 23.1 µM (active)

O=C(c1ccccc1)c1ccccc1O
AC50 [17]: 50 µM (active)
outcome [18]: inactive
outcome [14]: inactive
outcome [15]: inactive
outcome [16]: inactive

c1cc[c]([Bi]([c]2ccccc2)[c]2ccccc2)cc1
AC50 [11]: 6.83 µM (active)
outcome [19]: inactive

CCOC(=O)CC(=O)OCC
outcome [13]: inactive
outcome [15]: inactive

CCCC(=O)OC
outcome [11]: inactive

O=C(CC(C(=O)OC1CCCCC1)S(=O)(=O)O)OC1CCCCC1 (centres undefined)
outcome [17]: inactive
outcome [18]: inactive
outcome [13]: inactive
outcome [14]: inactive
outcome [15]: inactive
outcome [16]: inactive

Sc1nc2ccccc2s1
outcome [17]: inactive
outcome [18]: inactive
outcome [14]: inactive
outcome [16]: inactive

CCC(C)C1N=C(C)C(C)S1 (centres undefined)
outcome [19]: inactive

O=C1NC(=O)[C@@H]2CC=CC[C@H]12
outcome [19]: inactive

O=C(O)c1cc(Cl)cc(Cl)c1O
outcome [19]: inactive
outcome [12]: inactive

CCCCNC(N)=O
outcome [19]: inactive

CCC[Si](OC(C)=O)(OC(C)=O)OC(C)=O
outcome [2]: inactive
outcome [1]: inactive
outcome [4]: inactive
outcome [5]: inactive
outcome [6]: inactive
outcome [7]: inactive
outcome [8]: inactive
outcome [9]: inactive
outcome [10]: inactive
AC50 (CD69, CD69 (gene 969)): 327 nM (active)
outcome (CD69, CD69 (gene 969)): inactive

CC(=O)O[C@]1(C(C)=O)CC[C@H]2[C@@H]3C=C(C)C4=CC(=O)CC[C@]4(C)[C@H]3CC[C@@]21C
outcome [12]: inactive

COc1cc(CNC(=O)CCCC/C=C/C(C)C)ccc1O
AC50 [2]: 5.46 µM (active)
outcome [1]: inactive
outcome [4]: inactive
outcome [5]: inactive
outcome [6]: inactive
outcome [7]: inactive
outcome [8]: inactive
outcome [9]: inactive
outcome [10]: inactive
outcome (CD69, CD69 (gene 969)): inactive

[O-][n+]1ccc(Cl)cc1
outcome [19]: inactive

CC1=C(CC(=O)O)c2cc(F)ccc2/C1=C\c1ccc(S(C)=O)cc1 (centres undefined)
outcome [12]: inactive

Cc1ccnc(N)c1
outcome [12]: inactive

CC[N+](CC)(CC(=O)Nc1c(C)cccc1C)Cc1ccccc1
outcome [19]: inactive
outcome [13]: inactive
outcome [14]: inactive
